# Key:
# Experiment in all cases: cross-linking mass spectrometry
# CD59 = CD59 (UniProt P13987); settings: DSSO
# CLTC = CLTC (UniProt Q00610)
# EEA1 = EEA1 (UniProt Q15075); settings: DMTMM
# PLBD2 = PLBD2 (UniProt Q8NHP8); settings: DSSO
# PPT1 = PPT1 (UniProt P50897); settings: DSSO
# RAB7A = RAB7A (UniProt P51149); settings: DMTMM
# CCT3 = CCT3 (UniProt P49368); settings: DMTMM
# ATP6V1F = ATP6V1F (UniProt Q16864); settings: DHSO
# BNC1 = BNC1 (UniProt Q01954); settings: DSSO
# CC2D1A = CC2D1A (UniProt Q6P1N0); settings: DMTMM
# BLOC1S2 = BLOC1S2 (UniProt Q6QNY1); settings: DSSO
# CEP250 = CEP250 (UniProt Q9BV73); settings: DSSO
# CCDC40 = CCDC40 (UniProt Q4G0X9); settings: DMTMM
# CHMP4B = CHMP4B (UniProt Q9H444)
# CHMP5 = CHMP5 (UniProt Q9NZZ3)
# CNPY2 = CNPY2 (UniProt Q9Y2B0); settings: DSSO
# CENPI = CENPI (UniProt Q92674); settings: DSSO
# BORCS6 = BORCS6 (UniProt Q96GS4); settings: DSSO
# ATP6V1H = ATP6V1H (UniProt Q9UI12); settings: DMTMM
# COX4I1 = COX4I1 (UniProt P13073); settings: DSSO
# CEP128 = CEP128 (UniProt Q6ZU80); settings: DSSO
# CHMP3 = CHMP3 (UniProt Q9Y3E7); settings: DSSO
# CCDC93 = CCDC93 (UniProt Q567U6); settings: DSSO
# CPVL = CPVL (UniProt Q9H3G5); settings: DSSO
# PHF5A = PHF5A (UniProt Q7RTV0); settings: DSSO
# SF3B6 = SF3B6 (UniProt Q9Y3B4); settings: DSSO
# LIPA = LIPA (UniProt P38571); settings: DMTMM
# CRCP = CRCP (UniProt O75575); settings: DSSO
# POLR2H = POLR2H (UniProt P52434); settings: DSSO
# POLR3K = POLR3K (UniProt Q9Y2Y1); settings: DSSO
# CWC15 = CWC15 (UniProt Q9P013); settings: DSSO
# DCTN2 = DCTN2 (UniProt Q13561); settings: DSSO
# DDX23 = DDX23 (UniProt Q9BUQ8)
# DEF8 = DEF8 (UniProt Q6ZN54); settings: DSSO
# DHCR7 = DHCR7 (UniProt Q9UBM7); settings: DSSO
# LCLAT1 = LCLAT1 (UniProt Q6UWP7); settings: DSSO
# RPN1 = RPN1 (UniProt P04843); settings: DSSO
# DNAAF1 = DNAAF1 (UniProt Q8NEP3); settings: DMTMM
# DYNC1I2 = DYNC1I2 (UniProt Q13409); settings: DMTMM
# DYNC1LI1 = DYNC1LI1 (UniProt Q9Y6G9); settings: DSSO
# Chain of PGRMC1, O00264 (O00264 whole entry): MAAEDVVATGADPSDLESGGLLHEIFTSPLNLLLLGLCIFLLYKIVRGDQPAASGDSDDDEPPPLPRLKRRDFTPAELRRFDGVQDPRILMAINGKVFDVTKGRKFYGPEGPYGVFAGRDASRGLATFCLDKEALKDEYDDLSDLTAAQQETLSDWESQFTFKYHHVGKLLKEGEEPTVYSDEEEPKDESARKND
# Chain of SF3B1, O75533 (O75533 whole entry): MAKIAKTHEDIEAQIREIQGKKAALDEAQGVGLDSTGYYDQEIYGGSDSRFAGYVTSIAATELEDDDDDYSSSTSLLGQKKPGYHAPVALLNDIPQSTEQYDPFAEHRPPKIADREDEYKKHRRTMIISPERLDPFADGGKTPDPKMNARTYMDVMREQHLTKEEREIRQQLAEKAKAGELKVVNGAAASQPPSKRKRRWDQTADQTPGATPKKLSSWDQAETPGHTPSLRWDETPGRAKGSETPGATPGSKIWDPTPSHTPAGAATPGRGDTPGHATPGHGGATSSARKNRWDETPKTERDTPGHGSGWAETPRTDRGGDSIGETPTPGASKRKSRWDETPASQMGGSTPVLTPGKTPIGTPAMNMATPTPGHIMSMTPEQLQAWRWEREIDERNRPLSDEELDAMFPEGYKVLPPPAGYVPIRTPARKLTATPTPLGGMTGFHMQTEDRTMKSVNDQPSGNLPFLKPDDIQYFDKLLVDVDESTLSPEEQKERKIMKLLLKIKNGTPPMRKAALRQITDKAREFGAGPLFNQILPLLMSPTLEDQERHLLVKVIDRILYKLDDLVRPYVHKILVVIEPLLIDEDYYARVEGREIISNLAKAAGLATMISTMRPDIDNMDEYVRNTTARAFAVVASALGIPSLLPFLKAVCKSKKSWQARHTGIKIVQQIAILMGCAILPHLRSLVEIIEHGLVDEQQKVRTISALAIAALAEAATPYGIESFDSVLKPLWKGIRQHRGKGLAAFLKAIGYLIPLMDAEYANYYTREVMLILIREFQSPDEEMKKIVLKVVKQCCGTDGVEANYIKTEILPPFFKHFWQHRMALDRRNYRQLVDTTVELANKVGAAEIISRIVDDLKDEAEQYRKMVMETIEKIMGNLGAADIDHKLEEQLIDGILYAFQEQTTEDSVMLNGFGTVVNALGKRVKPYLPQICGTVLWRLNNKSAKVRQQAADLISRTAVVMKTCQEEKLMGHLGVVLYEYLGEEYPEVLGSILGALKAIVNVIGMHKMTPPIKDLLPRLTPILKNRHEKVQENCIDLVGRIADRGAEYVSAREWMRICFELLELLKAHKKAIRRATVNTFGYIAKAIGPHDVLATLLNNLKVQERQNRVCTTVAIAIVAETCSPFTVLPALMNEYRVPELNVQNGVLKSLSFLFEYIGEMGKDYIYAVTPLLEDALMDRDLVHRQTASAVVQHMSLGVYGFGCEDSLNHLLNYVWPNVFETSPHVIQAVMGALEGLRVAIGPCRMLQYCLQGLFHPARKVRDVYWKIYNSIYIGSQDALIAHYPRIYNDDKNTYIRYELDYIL
# Chain of DDX23 (Q9BUQ8 whole entry): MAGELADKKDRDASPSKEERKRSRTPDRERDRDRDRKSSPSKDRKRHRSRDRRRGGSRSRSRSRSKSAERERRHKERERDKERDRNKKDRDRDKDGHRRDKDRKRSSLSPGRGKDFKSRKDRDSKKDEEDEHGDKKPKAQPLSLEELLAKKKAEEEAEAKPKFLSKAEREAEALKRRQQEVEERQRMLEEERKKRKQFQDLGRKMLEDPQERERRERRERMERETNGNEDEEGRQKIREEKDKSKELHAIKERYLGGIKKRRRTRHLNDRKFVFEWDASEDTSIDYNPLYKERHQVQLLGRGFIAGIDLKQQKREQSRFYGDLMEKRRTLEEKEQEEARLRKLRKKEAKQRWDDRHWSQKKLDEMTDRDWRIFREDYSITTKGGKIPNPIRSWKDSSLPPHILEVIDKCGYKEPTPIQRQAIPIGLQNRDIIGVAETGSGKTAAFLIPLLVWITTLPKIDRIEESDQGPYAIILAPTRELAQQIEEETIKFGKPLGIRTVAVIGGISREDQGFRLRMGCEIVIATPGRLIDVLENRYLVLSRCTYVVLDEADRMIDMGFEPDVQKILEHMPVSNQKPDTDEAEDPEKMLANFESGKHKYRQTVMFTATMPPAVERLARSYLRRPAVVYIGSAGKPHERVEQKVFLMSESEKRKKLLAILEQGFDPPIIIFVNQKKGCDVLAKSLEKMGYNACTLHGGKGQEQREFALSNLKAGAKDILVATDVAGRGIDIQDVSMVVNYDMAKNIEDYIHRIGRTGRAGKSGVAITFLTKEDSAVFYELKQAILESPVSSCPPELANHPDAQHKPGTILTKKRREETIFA
# Chain of IGF2R, P11717 (P11717 whole entry): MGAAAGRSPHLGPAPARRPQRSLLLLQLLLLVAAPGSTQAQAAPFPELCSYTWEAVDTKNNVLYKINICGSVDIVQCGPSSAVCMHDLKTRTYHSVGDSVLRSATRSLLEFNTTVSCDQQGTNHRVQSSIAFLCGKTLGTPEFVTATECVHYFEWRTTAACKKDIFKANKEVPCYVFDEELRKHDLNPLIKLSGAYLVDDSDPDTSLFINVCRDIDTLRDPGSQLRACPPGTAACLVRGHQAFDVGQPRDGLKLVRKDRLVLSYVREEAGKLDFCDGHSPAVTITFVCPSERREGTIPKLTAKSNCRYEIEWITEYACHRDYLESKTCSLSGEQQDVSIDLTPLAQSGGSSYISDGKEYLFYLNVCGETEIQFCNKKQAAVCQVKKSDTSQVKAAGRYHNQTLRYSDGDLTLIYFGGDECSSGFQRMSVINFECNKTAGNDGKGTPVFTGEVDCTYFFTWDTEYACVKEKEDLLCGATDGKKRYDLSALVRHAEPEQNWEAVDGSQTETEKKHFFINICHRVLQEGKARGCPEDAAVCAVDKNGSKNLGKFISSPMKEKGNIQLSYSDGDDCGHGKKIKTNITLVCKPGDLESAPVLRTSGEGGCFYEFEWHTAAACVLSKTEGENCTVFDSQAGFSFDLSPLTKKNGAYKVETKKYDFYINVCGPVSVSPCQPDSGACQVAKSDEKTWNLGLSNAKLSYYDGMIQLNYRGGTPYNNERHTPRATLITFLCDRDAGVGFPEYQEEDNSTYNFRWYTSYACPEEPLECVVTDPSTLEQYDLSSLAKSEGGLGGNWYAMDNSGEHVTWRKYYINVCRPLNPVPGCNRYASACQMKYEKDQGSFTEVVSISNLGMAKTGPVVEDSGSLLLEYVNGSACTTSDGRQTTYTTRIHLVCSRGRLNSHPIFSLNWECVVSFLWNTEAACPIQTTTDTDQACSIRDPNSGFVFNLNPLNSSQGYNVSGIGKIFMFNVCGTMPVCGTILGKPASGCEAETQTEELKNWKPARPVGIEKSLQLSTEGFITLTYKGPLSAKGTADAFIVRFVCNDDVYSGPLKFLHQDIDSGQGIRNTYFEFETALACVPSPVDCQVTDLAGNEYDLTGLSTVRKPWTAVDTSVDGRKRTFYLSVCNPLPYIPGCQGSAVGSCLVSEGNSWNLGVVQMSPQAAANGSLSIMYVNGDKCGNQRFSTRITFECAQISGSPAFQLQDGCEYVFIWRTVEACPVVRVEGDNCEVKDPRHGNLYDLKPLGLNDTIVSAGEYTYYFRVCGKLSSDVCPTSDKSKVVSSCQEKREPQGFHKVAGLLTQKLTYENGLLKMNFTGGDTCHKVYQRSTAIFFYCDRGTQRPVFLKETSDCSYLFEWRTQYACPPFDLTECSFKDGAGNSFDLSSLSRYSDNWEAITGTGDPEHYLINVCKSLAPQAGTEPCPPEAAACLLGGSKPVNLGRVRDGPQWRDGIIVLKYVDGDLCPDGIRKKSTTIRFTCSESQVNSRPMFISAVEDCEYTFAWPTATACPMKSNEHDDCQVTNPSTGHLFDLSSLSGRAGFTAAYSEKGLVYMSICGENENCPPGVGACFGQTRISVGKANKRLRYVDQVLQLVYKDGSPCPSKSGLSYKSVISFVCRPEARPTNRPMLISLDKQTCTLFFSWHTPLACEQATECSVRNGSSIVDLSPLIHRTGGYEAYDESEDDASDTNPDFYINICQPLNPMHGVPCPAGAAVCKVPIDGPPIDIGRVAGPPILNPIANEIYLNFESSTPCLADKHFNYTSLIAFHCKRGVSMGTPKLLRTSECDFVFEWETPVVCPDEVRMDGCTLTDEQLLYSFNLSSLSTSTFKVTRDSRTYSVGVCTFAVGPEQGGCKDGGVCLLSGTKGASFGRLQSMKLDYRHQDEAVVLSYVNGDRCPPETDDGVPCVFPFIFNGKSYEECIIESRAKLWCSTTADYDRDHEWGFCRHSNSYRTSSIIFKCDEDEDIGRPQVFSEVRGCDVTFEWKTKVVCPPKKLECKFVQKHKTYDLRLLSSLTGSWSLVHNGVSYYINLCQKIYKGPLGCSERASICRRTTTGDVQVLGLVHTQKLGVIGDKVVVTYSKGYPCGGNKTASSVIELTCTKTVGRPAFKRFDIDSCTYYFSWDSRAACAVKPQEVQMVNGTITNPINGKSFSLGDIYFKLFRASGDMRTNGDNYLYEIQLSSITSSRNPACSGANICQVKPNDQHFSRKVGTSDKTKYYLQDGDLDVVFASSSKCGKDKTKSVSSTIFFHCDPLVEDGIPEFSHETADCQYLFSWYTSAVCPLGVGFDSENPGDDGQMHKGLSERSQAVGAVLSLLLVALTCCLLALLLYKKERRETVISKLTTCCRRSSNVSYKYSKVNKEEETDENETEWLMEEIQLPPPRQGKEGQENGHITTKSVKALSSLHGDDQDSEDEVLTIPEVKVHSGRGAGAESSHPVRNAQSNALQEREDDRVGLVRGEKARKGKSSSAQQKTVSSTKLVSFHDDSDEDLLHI
# Chain of CHMP5 (Q9NZZ3 whole entry): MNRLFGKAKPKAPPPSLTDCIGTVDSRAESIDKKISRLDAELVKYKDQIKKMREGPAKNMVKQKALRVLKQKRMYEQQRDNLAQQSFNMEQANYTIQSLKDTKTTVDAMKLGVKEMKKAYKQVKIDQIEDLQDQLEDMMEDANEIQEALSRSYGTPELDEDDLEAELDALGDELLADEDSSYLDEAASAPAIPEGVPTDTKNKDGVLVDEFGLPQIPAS
substance,measurement,setting,value
"IGF2R, P11717",cross-linked residues,CD59,K170 - K90
same,cross-linked residues,CLTC; DSSO,K2470 - K245
same,cross-linked residues,EEA1,K2470 - E1329
same,cross-linked residues,PLBD2,K1030 - K367
same,cross-linked residues,PPT1,K1104 - K253
same,cross-linked residues,RAB7A,K2470 - D104
"PLXNC1, O60486",cross-linked residues,CLTC; DSSO,K1347 - K1612
"CCT6A, P40227",cross-linked residues,CCT3,K530 - E69
"ATP6V1A, P38606",cross-linked residues,ATP6V1F,D562 - E49
"NCL, P19338",cross-linked residues,BNC1,K348 - K545
same,cross-linked residues,CC2D1A,E361 - K732
"SNAPIN, O95295",cross-linked residues,BLOC1S2,K73 - K92
"PTPN9, P43378",cross-linked residues,CLTC; DMTMM,E2 - D823
"CROCC, Q5TZA2",cross-linked residues,CEP250,K1333 - K660
"PTPRF, P10586",cross-linked residues,CCDC40,E195 - K1058
"XPA, P23025",cross-linked residues,CHMP4B; DMTMM,K217 - E48
"CHMP4B, Q9H444",cross-linked residues,CHMP5; DHSO,E90 - E41
same,cross-linked residues,CHMP5; DSSO,K14 - K114
"HSP90B1, P14625",cross-linked residues,CNPY2,K161 - K49
"PDCD6IP, Q8WUM4",cross-linked residues,CENPI,K285 - K618
same,cross-linked residues,CHMP4B; DSSO,K215 - K207
"BLOC1S2, Q6QNY1",cross-linked residues,BORCS6,K92 - K224
"ATP6V1G1, O75348",cross-linked residues,ATP6V1H,K21 - D11
"COX5B, P10606",cross-linked residues,COX4I1,K86 - K29
"ODF2, Q5BJF6",cross-linked residues,CEP128,K780 - K552
"CHMP2A, O43633",cross-linked residues,CHMP3,K9 - K106
"RPL7A, P62424",cross-linked residues,CCDC93,K245 - K625
"SF3B1, O75533",cross-linked residues,CPVL,K163 - K423
same,cross-linked residues,PHF5A,K554 - K13
same,cross-linked residues,SF3B6,K214 - K7
"CTSD, P07339",cross-linked residues,CPVL,K127 - K423
same,cross-linked residues,LIPA,D238 - K304
"POLR3A, O14802",cross-linked residues,CRCP,K398 - K34
same,cross-linked residues,POLR2H,K590 - K146
same,cross-linked residues,POLR3K,K1224 - K96
"SNW1, Q13573",cross-linked residues,CWC15,K153 - K18
"PLRG1, O43660",cross-linked residues,CWC15,K363 - K18
"ACTR1A, P61163",cross-linked residues,DCTN2,K361 - K119
"EFTUD2, Q15029",cross-linked residues,DDX23; DMTMM,D860 - K196
same,cross-linked residues,DDX23; DSSO,K244 - K196
"SNRNP200, O75643",cross-linked residues,DDX23; DSSO,K14 - K251
"WDR45B, Q5MNZ6",cross-linked residues,DEF8,K42 - K180
"SACM1L, Q9NTJ5",cross-linked residues,DHCR7,K10 - K13
"PGRMC1, O00264",cross-linked residues,DHCR7,K102 - K13
same,cross-linked residues,LCLAT1,K105 - K221
same,cross-linked residues,RPN1,K105 - K524
"MSL1, Q68DK7",cross-linked residues,DNAAF1,K509 - E532
"DYNLL1, P63167",cross-linked residues,DYNC1I2,K36 - E159
"DYNC1H1, Q14204",cross-linked residues,DYNC1LI1,K872 - K94

# Source: publication doi:10.1101/2025.02.07.636106
